IL1B secr inh: qHTS for Inhibitors of Inflammasome Signaling: IL-1-beta AlphaLISA Primary Screen; THP-1 LPS/ATP IL-1B secretion, AlphaLISA, 16 h; hits give low values; activity change, % at 57.5 µM; 360,000 compounds, 4.7% hits; AID 743279, 2014; in the data active = activity change below about -50%; inconclusive = mostly about -30% to -49%
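Secreted IL-1B measured by AlphaLISA bead assay after 16 h compound exposure of THP-1 cells; compounds (final up to 57.5 uM) added 1 h before LPS (250 ng/mL) and ATP (1.25 mM) stimulation; lower signal means less secretion.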
TDP1 cell noCPT: qHTS for Inhibitors of human tyrosyl-DNA phosphodiesterase 1 (TDP1): qHTS in cells in absence of CPT. DT40 Tdp1-/- hTDP1 cells, no CPT, ATP luminescence, 48 h. Potency, µM (titrated, usually from 46.2 µM), for inactives: top-dose activity change, negative = growth inhibition, actives largely listed as inhibitors. 420,000 compounds, 15% hits. AID 686978, 2013; note: potency is the fitted concentration of half-maximal effect; nearly all actives have a fitted effect of over 55% in size
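Stably hTDP1-transfected Tdp1-null chicken DT40 cells were treated with library compounds minus camptothecin and grown for at least 48 hr at 37 °C, after which cellular ATP was quantified by luminescence.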
HT1080-NT tox: qHTS for induction of synthetic lethality in tumor cells producing 2HG: qHTS for the HT-1080-NT fibrosarcoma cell line | HT-1080-NT fibrosarcoma viability, CellTiter-Glo ATP luminescence, 48 h | Potency, µM (titrated, usually from 46.1 µM), for the others: at the highest dose activity, negative = less viability, usual class: cytotoxic | 360,000 compounds, 1.6% hits | AID 686970, 2013;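 note: NT is the 2HG producing partner of a matched IDH1 knockdown line; potency is the fitted concentration of half-maximal effect; 0% = DMSO-treated cells and -100% = media-only wells without cells; nearly all actives have a fitted effect of over 55% in size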
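Read-out is CellTiter-Glo luminescence after 10 minutes at room temperature, following 48 hours' compound treatment of HT-1080-NT cells (750 cells/well, RPMI, 5% FBS, 37 degrees C).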
TDP1 cell CPT: qHTS for Inhibitors of human tyrosyl-DNA phosphodiesterase 1 (TDP1): qHTS in cells in presence of CPT; AID 686979, 2013; Potency, µM (doses to about 46.2 µM), for the others: at the highest dose activity change, negative = growth inhibition, actives largely listed as inhibitors; chicken DT40 Tdp1-/-;hTDP1 cells + 20 nM CPT, ATP luminescence, 48 h; 420,000 compounds, 12% hits; note: potency is the fitted concentration of half-maximal effect; nearly all actives have a fitted effect of over 55% in size
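Chicken DT40 Tdp1-/- cells complemented with human TDP1, 400 cells/well, exposed to compounds plus 20 nM camptothecin for at least 48 h at 37 C; viability read as ATP content by CellTiter-Glo luminescence.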
HT1080 IDH1KD tx: qHTS for induction of synthetic lethality in tumor cells producing 2HG: qHTS for the HT-1080-IDH1KD cell line. 360,000 compounds, 2% hits. AID 686971, 2013. HT-1080 IDH1 knockdown viability, ATP luminescence, 48 h. Potency, µM (top dose mostly 46.1 µM), for the others: top-dose activity, negative = toxicity, hits mostly cytotoxic;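 note: potency is the fitted concentration of half-maximal effect; 0% = DMSO wells and -100% = cell-free medium wells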
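After a 2 h attachment period, IDH1KD HT-1080 cells took pin-transferred compound for 48 h at 37 °C; ATP-based luminescence after 10 min room-temperature reagent incubation reported viability.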
ALOX12 inh: Primary qHTS assay for inhibitors of human arachidonate 12S-lipoxygenase (ALOX12): Round 2 | purified 12hLO, xylenol orange hydroperoxide absorbance | Potency, µM (doses to about 108 µM), inactives show at the highest dose activity change, negative = inhibition, hits mostly inhibitors | 580,000 compounds, 1.1% hits | AID 1671190, 2021; note: potency is the fitted concentration of half-maximal effect
Target sequence (P18054 whole entry, looked up): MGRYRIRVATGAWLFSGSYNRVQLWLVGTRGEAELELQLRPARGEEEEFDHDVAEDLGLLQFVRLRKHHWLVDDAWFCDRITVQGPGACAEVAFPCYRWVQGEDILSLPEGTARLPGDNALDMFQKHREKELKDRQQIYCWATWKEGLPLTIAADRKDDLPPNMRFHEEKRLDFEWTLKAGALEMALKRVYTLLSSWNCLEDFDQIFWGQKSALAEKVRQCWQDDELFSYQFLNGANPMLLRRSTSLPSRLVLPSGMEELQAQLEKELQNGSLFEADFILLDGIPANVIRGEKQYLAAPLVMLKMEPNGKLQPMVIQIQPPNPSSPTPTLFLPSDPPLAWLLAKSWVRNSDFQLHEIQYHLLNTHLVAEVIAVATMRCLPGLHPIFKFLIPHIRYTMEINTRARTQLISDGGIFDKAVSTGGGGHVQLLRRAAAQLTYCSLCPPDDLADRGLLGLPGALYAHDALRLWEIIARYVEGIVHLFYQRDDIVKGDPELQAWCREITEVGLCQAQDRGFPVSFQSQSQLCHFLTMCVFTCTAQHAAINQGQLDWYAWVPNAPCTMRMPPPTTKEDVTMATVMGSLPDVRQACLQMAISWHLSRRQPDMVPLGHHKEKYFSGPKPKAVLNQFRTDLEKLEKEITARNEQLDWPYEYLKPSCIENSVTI
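Purified human 12hLO at 150 nM in 25 mM Hepes, 0.01% Triton X-100, pH 7.0, preincubated 15 min at room temperature with compound. Reaction started with 40 uM arachidonic acid, 30 min at room temperature. Hydroperoxide measured by Fe-xylenol orange, 573/405 nm absorbance ratio.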
Numbers without * were called inactive; ? = inconclusive; · = not tested or not shown; [ ] = remark or other dose. Only a selection was taken, and hits are over-represented in it overall. Unless noted, calls come from the whole dose curve; as a rule, active = well fitted curve in the direction sought with a large enough effect; inconclusive = small, poorly fitted or top-dose-only effect, or another doubt; inactive = no such curve, though single readings can be large; an effect the other way counts as inactive or inconclusive. Unless noted, % is set by controls: 0 for no effect and ±100 for the full control effect.

SMILES | IL1B secr inh | TDP1 cell noCPT | HT1080-NT tox | TDP1 cell CPT | HT1080 IDH1KD tx | ALOX12 inh
Cc1ccc(N(C)S(=O)(=O)c2c(-c3cccc(F)c3)csc2C(=O)NCc2cccnc2)cc1 | · | · | · | · | · | -0.3%
CCCOc1cccc(C(=O)Nc2ccc(OCCC)c3ncccc23)c1 | · | · | · | · | · | 28.3%
COC(=O)c1sc(NC(=O)COc2ccc(C)cc2)nc1C | -63.3* | -15.5% | 5.4% | -20.8% | -0.1% | -7.3%
Cc1c(C(=O)Nc2cccc(Cl)c2)c2ccccn2c1CCc1ccncc1 | -189.2* | 23.1µM* | -19.0% | ? | ? | -13.8%
O=C(NCc1ccccc1)N1CCN(c2ccc(Cl)c(Cl)c2)CC1 | 39.2 | 5.8µM* | ? | 18.4µM* | ? | 4.2%
Oc1c(Cl)cc(Cl)cc1C1=NNC(c2ccc(Cl)cc2)C1 (stereo unspecified) | -3.1 | ? | 0.5% | -34.7% | -20.2% | ·
COc1cccc(CN2CCN(c3ccc(F)cc3)C2=O)c1 | -51.4* | ? | -7.9% | -16.9% | -16.4% | 1.8%
COc1ccc(C2CC(c3ccccc3)=NN2C(=O)CSc2nnc(-c3ccccc3)o2)cc1 (stereo unspecified) | · | · | · | · | · | 4.1%
Cc1cc(C)n2nc(SCC(=O)c3cc(C)n(C4CCS(=O)(=O)C4)c3C)nc2n1 (stereo unspecified) | · | · | · | · | · | -13.4%
Cc1ccc(NC(=S)N(CCCN2CCCC2)Cc2cccn2Cc2ccc(Cl)cc2)cc1Cl | -52.6* | 6.51µM* | ? | ? | -7.7% | 0.0%
NS(=O)(=O)c1ccc(Nc2ccc([N+](=O)[O-])c3nonc23)cc1 | 35.7 | -17.2% | -0.3% | -24.3% | -5.1% | -17.3%
COc1cccc(-c2ccnc(-c3nnc(C)n3Cc3ccccc3)c2)c1 | · | · | · | · | · | 1.5%[176 µM]
c1cc(Nc2cccc3nccnc23)c2nccnc2c1 | -54.1* | -21.4% | -5.7% | -18.7% | -26.0% | -0.3%
C#CC1(O)CCCC2C3CCC4CC(OC(C)=O)CCC4(C)C3C(=O)CC21C (stereo unspecified) | 3.2 | 20.6µM* | -21.5% | 23.1µM* | -15.9% | 0.7%
O=C(CSc1ccc2nnc(-c3cccnc3)n2n1)NCC1CCCO1 (stereo unspecified) | 5.9 | -14.2% | 13.2% | 13.2% | 7.3% | 25.4%
COc1ccc2c(c1)CC/C(=C\c1ccc(SC)cc1)C2=O | · | · | · | · | · | -51.4%
Cc1ccc(N=C2C(=O)Nc3ccccc32)cc1 | 17.4 | 4.3% | -0.8% | -4.8% | 0.7% | 0.0%
Cc1ccc(-n2nc(-c3c(C)nc4scc(CC(=O)NCc5ccccc5)n4c3=O)cc2C)cc1 | · | · | · | · | · | -8.4%
COc1ccccc1-c1nnc(SCC(=O)NC(C)c2ccc3c(c2)CCCC3)o1 (stereo unspecified) | · | · | · | · | · | 2.1%
O=C(c1cc2cc(Cl)ccc2oc1=O)N1CCc2ccccc2C1 | · | · | · | · | · | -3.0%
Cc1cc(C)cc(CN2CCC(Oc3ccc(C(=O)N4CCCC4)cc3)CC2)c1 | ? | 23.1µM* | ? | 20.6µM* | ? | 10.4%
CCn1cc(C(=O)O)c(=O)c2cc(F)c(N3CCN(C(=S)NC(=O)c4ccccc4Cl)CC3)cc21 | 7.7 | ? | 1.5% | ? | 1.2% | 13.6%
CCO[C@H]1OC(C(=O)N2CCN(Cc3ccc4c(c3)OCO4)CC2)=C[C@@H](C2CCCCC2)[C@@H]1CCCO | 4.7 | 16.4µM* | -10.3% | 14.6µM* | -13.9% | -0.7%
O=C(CCCc1ccccc1)N[C@@H]1CN(c2ccncn2)C[C@H]1CO | · | · | · | · | · | 19.3%
CCOC(=O)c1ccc(N/C=C/C(=O)c2ccc(OC)c(OC)c2)cc1 | -20.6 | ? | -18.7% | -18.1% | ? | -5.0%
SMILES | IL1B secr inh | TDP1 cell noCPT | HT1080-NT tox | TDP1 cell CPT | HT1080 IDH1KD tx | ALOX12 inh
CCOc1ccc(N(CC(=O)Nc2ccccc2OC)S(=O)(=O)c2ccccc2)cc1 | 49.8 | 1.16µM* | 2.06µM* | 1.16µM* | 1.64µM* | 3.0%
Cc1nc2c3ccccc3n(Cc3ccccc3F)c2s1 | 48.7 | ? | -19.2% | ? | -22.7% | -2.5%
Cc1cccc(C(=O)Nc2cccc3c2CCCC3)c1 | -4.7 | 9.2µM* | 0.4% | 18.4µM* | -0.7% | 7.9%
O=C(NC(=S)Nc1cccc(Cl)c1N1CCOCC1)c1cccs1 | 2.2 | 25.9µM* | -5.7% | ? | -1.7% | ?
Cc1ccc2nc(-c3ccc(NC(=O)CN(c4ccccc4C)S(C)(=O)=O)cc3)sc2c1 | -28.3 | 14.6µM* | -5.2% | 20.6µM* | -22.4% | -3.5%
COc1ccc(C(O)(C(C)C)C(CN2CCOCC2)c2ccc(Cl)cc2)cc1 (stereo unspecified) | -17.1 | 18.4µM* | -19.9% | ? | 7.4% | -7.8%
O=C1CCSc2c1cccc2C(=O)NCC1CCN(Cc2ccc(Cl)cc2)CC1 | · | · | · | · | · | -25.2%
COc1cc(NC(=O)c2ccc([N+](=O)[O-])o2)ccc1NC(=O)c1cccs1 | -90.1* | 3.66µM* | -15.4% | 2.31µM* | -19.3% | 4.7%
COc1ccc(C(CNC(=O)c2cc3c(s2)CCC(C)C3)N2CCOCC2)cc1 (stereo unspecified) | -11.7 | ? | -0.2% | 23.1µM* | -11.4% | -4.4%
COc1ccc(CNC(=S)N/N=C/c2ccc(O)c(OC)c2)cc1 | 5.5 | -21.4% | -4.0% | -8.2% | ? | 31.6µM*
O=C(CSc1nncn1CCc1cccs1)Nc1ccccc1 | · | · | · | · | · | -15.5%
COC(=O)c1ccc(CNC(=O)c2cccc(CS(C)=O)c2)cc1 (stereo unspecified) | · | · | · | · | · | -6.2%
Cc1cc(Cn2cc3c4c(cccc42)[C@H](CC(C)C)N[C@H](C(=O)NCC2CC2)C3)no1 | · | · | · | · | · | -2.0%[176 µM]
O=C(/C=C/c1ccccc1Cl)c1ccccc(=O)c1O | -96.7* | 4.11µM* | 11.6µM* | 2.91µM* | 11.6µM* | ?
CCCC(=O)Nc1ccc(S(=O)(=O)Nc2nccs2)cc1 | -3.9 | -11.5% | 1.3% | 20.6% | 7.7% | 288.1%
Cc1ccc(C(=O)NCC(=O)NCC(=O)OCc2ccc(Oc3ccc([N+](=O)[O-])cc3)cc2)cc1 | -17.0 | 20.6µM* | 1.4% | ? | -8.7% | -4.7%
CCOC(=O)c1c(Nc2ccc(C)cc2)nnc(-c2ccccc2)c1-c1ccccc1 | · | 18.4µM* | · | ? | · | -19.1%
